Compounds without any hit were thinned out: in the full panel of roughly 79,000, 15% have a hit. The source made the active and inactive calls. No stated cut-off is given here; in the data, active means growth inhibition above about 70%; inactive means the rest.

This experiment in a line: NCI Yeast Anticancer Drug Screen. Data for the wt1 strain (AID 149).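 Further: 0% = growth of vehicle-treated wt1 cultures.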 To be noted: S. cerevisiae wt1 strain (SPY 50644) growth inhibition; at 11.0 µM; hits give high values. Put shortly:
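Vehicle-normalised growth inhibition; strain wt1; compound exposure.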
`CS(=O)(=O)SCc1ccc([N+](=O)[O-])cc1`: the growth inhibition is 38% (inactive). The result for `Cc1csc(=S)n1OC(=O)NC1CCCCC1` reads 99% (active); that for `CCOc1ccc(NC(=O)C2=C(C)NC(C)=C(C(=O)Nc3ccc(OCC)cc3)C2c2cccc([N+](=O)[O-])c2)cc1`, -5% (inactive); that for `CC(C)(C)N=C(NO)c1ccccc1`, 5% (inactive). The result for `CCCCC/C(=C(\C#N)C(=O)OCC)c1ccccc1` reads -1% (inactive); that for `O=C(NCCCl)Sc1ccc(Cl)cc1`, 0% (inactive); that for `O=C1Nc2ccc(Br)cc2C1=Nc1ccc2c(c1)OCO2`, -12% (inactive).

`CCC(C)OC(=O)Nc1ccc(C)c(NC(=O)OC(C)CC)c1` (centres undefined): the growth inhibition is -5% (inactive). The value for `O=C(O)c1cc2ccc(Cl)cc2c(O)c1C1=CCCCC1` was 6% (inactive); that for `CN(C)Cc1cc(N=Nc2ccc(Cl)cc2)ccc1OC(=O)c1ccccc1` was 3% (inactive); that for `CN1CCN(C(=O)/C=C/C(=O)c2ccccc2)CC1` was 24% (inactive). The result for `CCCC/C=C/C(C)(C(=O)OCC)C(=O)OCC` reads -5% (inactive); that for `Cc1nc(-c2cc3cc([N+](=O)[O-])ccc3oc2=O)cs1`, 11% (inactive); that for `Cc1nc2ccccc2nc1NNc1ccccc1`, 14% (inactive).

Regarding `CN(C)[C@@H]1C(=O)C(C(N)=O)=C(O)[C@@]2(O)C(=O)C3=C(O)c4c(O)cccc4C[C@H]3C[C@@H]12`, the growth inhibition was 30% (inactive). The value for `COc1ccc(NC(=O)CC2SC(=Nc3ccccc3C)NC2=O)c([N+](=O)[O-])c1` (centres undefined) was 1% (inactive). The value for `COc1cc(O)c2c(c1O)C(=O)c1cc(C)ncc1C2=O` was 36% (inactive). The value for `CSc1nnc(SC)nn1` was -14% (inactive). Consider `COc1cc(/C=C2\CCC/C(=C\c3ccc(O)c(OC)c3)C2=O)ccc1O`, for which the growth inhibition is 15% (inactive). The result for `CN(C)CCNC(=O)c1cccc2cc([N+](=O)[O-])ccc12` reads 41% (inactive).

With `CCC(C)(C)c1ccc(Oc2cccc(C(=O)O)c2)cc1`, the growth inhibition is 12% (inactive). The value for `CCCCCCSc1ncnc2[nH]ncc12` was -3% (inactive).

As to `CC(=O)Nc1ccc(/C=C/[N+](=O)[O-])cc1`, the growth inhibition is -4% (inactive).

Take `CCOC(=O)c1[nH]n(-c2ccccc2)c(=O)c1C=NC(=S)C(N)=S`: the growth inhibition was 25% (inactive). The result for `CCCC(O)C1CC(C(C)C)CCC1C` (centres undefined) reads -1% (inactive); that for `O=[n+]1c2ccccc2n([O-])c2cc(Br)ccc21`, 82% (active).

Take `CN(C)CCNC(=O)c1cccc2c1Oc1c(cccc1[N+](=O)[O-])O2`: the growth inhibition is -14% (inactive). The value for `Nc1ncc(-c2ccc(Br)cc2)s1` was 22% (inactive); that for `Cc1cc2cc3cc(C)c(N)cc3nc2cc1N` was -6% (inactive); that for `CC12C(=O)OC(=O)C(c3ccccc31)c1ccccc12` was 4% (inactive). The result for `c1ccc2c(OCC3CO3)cccc2c1` (centres undefined) reads 0% (inactive). The value for `CCOC(=N)c1ccc(O)c(OC)c1` was -3% (inactive); that for `Nc1cc(N)c(N=Nc2cccc3c(S(=O)(=O)O)cccc23)cc1N=Nc1cc([N+](=O)[O-])ccc1O` was 7% (inactive).

Turning to `COC(=O)Oc1cc(Cl)c(Cl)cc1Cl`, the growth inhibition is -3% (inactive). The value for `O=C(O)C1CC(c2ccccc2)=NN1c1ccccc1` (centres undefined) was -50% (inactive); that for `COc1cc([C@@H]2c3cc4c(cc3[C@@H](Nc3ccc(NC(=O)c5cc([N+](=O)[O-])cn5C)cc3)[C@H]3COC(=O)[C@H]23)OCO4)cc(OC)c1O` was 26% (inactive). The value for `O=C(O)c1ccccc1/C=N/N=C1c2ccccc2-c2ccccc21` was 1% (inactive); that for `O=C1CC(=O)c2ccccc21` was 0% (inactive).

With `Nc1ncnc2c1ncn2C1OC(CO)CC1O` (centres undefined), the growth inhibition was -4% (inactive).

For the origin of these results see PubChem BioAssay (NCI).
